Source: PubChem BioAssay (NCATS)
Several values for one entry are separate records, joined by “and”; a condition that tells them apart may be missing. Equal entries are not always repeated. Inconclusive results are not listed. A number with no mark means an inactive call. Activity calls are given as the source filed them. Calls come from the whole dose curve; as a rule, active = well fitted curve in the direction sought with a large enough effect; inconclusive = small, poorly fitted or top-dose-only effect, or another doubt; inactive = no such curve, though single readings can be large; an effect the other way counts as inactive or inconclusive.

How the values were obtained:
[1] = biological target: Cellular tumor antigen p53 (Homo sapiens) (UniProt P04637); test: Primary qHTS for small molecule compounds that upregulate eGFP-tagged delta133p53alpha (in N-terminal) cells. (AID 2060322); conditions: NCI-H358 eGFP-delta133p53alpha fluorescence, 24 h; activation: active compounds read high; note: nearly all actives have a fitted effect of over 75% in size; note: potency is the fitted concentration of half-maximal effect;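 for activation: 0% = DMSO vehicle and 100% = reference activator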
In short: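 NCI-H358 cells pre-induced 24 h with 10 ng/ml doxycycline to express N-terminal eGFP-delta133p53alpha, then dosed 24 h at 37C without doxycycline; fixed, Hoechst-stained, GFP intensity by laser scanning cytometry, normalized to DMSO (0%) and 57.5 uM 5-azacytidine (100%).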

[2] = biological target: Aldehyde dehydrogenase, mitochondrial (Homo sapiens) (UniProt P05091); test: qHTS for Inhibitors of the Aldehyde Dehydrogenase Family (ALDH2) Primary screen (AID 2061308); conditions: ALDH2 enzyme inhibition qHTS, 1536-well; series mostly up to 56 µM;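 note: plate controls were vehicle for no effect and reference inhibitor for full effect; nearly all actives have a fitted effect of over 55% in size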
[3] = biological target: Retinaldehyde dehydrogenase 3 (Homo sapiens) (UniProt P47895); test: qHTS for Inhibitors of the Aldehyde Dehydrogenase Family (ALDH1A3) Primary screen (AID 2061315); conditions: ALDH inhibition qHTS; series mostly up to 56 µM;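 note: plate controls were DMSO vehicle for no effect and reference inhibitor for full effect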
[4] = BET inhibitor-based combinations targeting novel dependencies in MECOM-rearranged (r) AML: SET-2 cell line (AID 2202231); conditions: SET-2 AML cells viability, CellTiter-Glo luminescence, 48 h; viability: active compounds read low, concentration not given here; note: nearly all actives have a fitted effect of over 35% in size; note: potency is the fitted concentration of half-maximal effect;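 for viability: plate controls were DMSO treated cells for no effect and wells without cells for full effect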
In short: (§1)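 Readout: CellTiter-Glo luminescence. Exposure: 48 h, 11 concentrations, 500 cells/well. Metric: AUC and within-line Z-AUC after DMSO/empty-well normalization.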

[5] = BET inhibitor-based combinations targeting novel dependencies in MECOM-rearranged (r) AML: OCI-AML3 cell line (AID 2202232); conditions: CellTiter-Glo luminescence, 48 h; Potency: OCI-AML3 viability; series mostly up to 46 µM; note: nearly all actives have a fitted effect of over 35% in size; note: potency is the fitted concentration of half-maximal effect
In short: as §1

[6] = BET inhibitor-based combinations targeting novel dependencies in MECOM-rearranged (r) AML: HNT-34 cell line (AID 2202234); conditions: HNT-34 AML viability, CellTiter-Glo luminescence, 48 h; series mostly up to 46 µM; note: nearly all actives have a fitted effect of over 35% in size; note: potency is the fitted concentration of half-maximal effect
In short: (§2)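 Seeding density was 500 cells/well, and drug exposure lasted 48 hr under standard culture conditions. Read-out used CellTiter-Glo reagent with a 15 min room-temperature incubation before luminescence measurement; AUC and Z-AUC summarize the normalized responses.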

[7] = BET inhibitor-based combinations targeting novel dependencies in MECOM-rearranged (r) AML: UCSD-AML1 cell line (AID 2202235); conditions: UCSD-AML1 AML cells viability, CellTiter-Glo, 48 h; series mostly up to 46 µM; note: nearly all actives have a fitted effect of over 40% in size; note: potency is the fitted concentration of half-maximal effect
In short: as §2

[8] = BET inhibitor-based combinations targeting novel dependencies in MECOM-rearranged (r) AML: AML-191 cell line (AID 2202236; note: nearly all actives have a fitted effect of over 35% in size; note: potency is the fitted concentration of half-maximal effect); conditions: AML-191 viability, CellTiter-Glo luminescence, 48 h; series mostly up to 46 µM
In short: as §1

[9] = BET inhibitor-based combinations targeting novel dependencies in MECOM-rearranged (r) AML: MV-4-11 cell line (AID 2202233); conditions: MV-4-11 AML viability, CellTiter-Glo luminescence, 48 h; series mostly up to 46 µM; note: nearly all actives have a fitted effect of over 45% in size; note: potency is the fitted concentration of half-maximal effect
In short: as §2

[10] = BET inhibitor-based combinations targeting novel dependencies in MECOM-rearranged (r) AML: AML-194 cell line (AID 2202237; note: nearly all actives have a fitted effect of over 40% in size; note: potency is the fitted concentration of half-maximal effect); conditions: AML-194 (MECOM-r AML) viability, CellTiter-Glo, 48 h; series mostly up to 46 µM
In short: as §1

Sequence of Cellular tumor antigen p53 (Homo sapiens) (P04637 whole entry, looked up): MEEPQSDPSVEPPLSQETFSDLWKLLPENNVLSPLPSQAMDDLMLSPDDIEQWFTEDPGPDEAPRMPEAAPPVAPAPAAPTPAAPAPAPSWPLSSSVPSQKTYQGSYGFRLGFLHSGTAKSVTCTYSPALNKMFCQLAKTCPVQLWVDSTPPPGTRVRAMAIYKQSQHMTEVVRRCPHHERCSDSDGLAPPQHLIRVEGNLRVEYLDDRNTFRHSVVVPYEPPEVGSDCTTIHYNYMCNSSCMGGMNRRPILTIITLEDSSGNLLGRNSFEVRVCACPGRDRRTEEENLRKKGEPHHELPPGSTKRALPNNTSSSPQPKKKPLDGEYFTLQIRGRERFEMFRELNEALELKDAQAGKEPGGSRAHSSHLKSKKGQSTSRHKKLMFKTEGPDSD

Compound | activation [1] | Potency [2] | Potency [3] | viability [4] [%] | Potency [5] | Potency [6] | Potency [7] | Potency [8] | Potency [9] | Potency [10] | Potency [4] | Potency [1]
Cc1ccccc1C(=O)Nc1ccc(C(=O)N2CCCC(O)c3cc(Cl)ccc32)c(C)c1 (stereo not given) | 0.83% | inactive | inactive | 88.6 | inactive | inactive | inactive | inactive |  |  |  | 
O=C(Nc1ccc(Oc2ccnc3[nH]ccc23)c(F)c1)c1cccn(-c2ccc(F)cc2)c1=O | -27.3% and -22.3% | inactive | inactive | 106 | 13.2 µM (active) |  | inactive | 2.35 µM (active) | 0.0295 µM (active) | 8.33 µM (active) |  | 
O=C(Nc1ccc(S(=O)(=O)N2CCOCC2)cc1)c1cc(Cl)ccc1NS(=O)(=O)c1ccc(Cl)s1 | 0.837% | inactive | inactive | 98.4 | inactive |  | inactive |  | inactive | inactive |  | 
O=C(c1ccc(Nc2nccc(-c3cc4ccccc4s3)n2)cc1)N1CCC(N2CCCC2)CC1 | -33.3% | inactive | inactive |  | 18.6 µM (active) |  | 3.32 µM (active) | 7.42 µM (active) | 1.86 µM (active) | 7.42 µM (active) | 6.61 µM (active) | 
CC1(C)CCC(CN2CCN(c3ccc(C(=O)NS(=O)(=O)c4ccc(NCC5CCOCC5)c([N+](=O)[O-])c4)c(Oc4cnc5[nH]ccc5c4)c3)CC2)=C(c2ccc(Cl)cc2)C1 | -10.9% | inactive | inactive | 114 | 3.72 µM (active) |  |  | 18.6 µM (active) | 0.118 µM (active) | 4.68 µM (active) |  | 
N#C[C@@H]1C[C@@H]2C[C@@H]2N1C(=O)[C@@H](N)C12CC3CC(CC(O)(C3)C1)C2 | -3% | inactive | inactive | 110 | inactive | inactive |  |  |  |  |  | 
COc1cc2nc(-c3cc(F)ccc3O)nc(N[C@@H]3CNC[C@H]3C(C)(C)O)c2cc1OC |  | inactive | inactive |  | 7.42 µM (active) | 4.68 µM (active) | 4.17 µM (active) | 5.25 µM (active) |  | 6.61 µM (active) | 6.61 µM (active) | 21.3 µM (active)
NC(=O)c1cccc(-c2cc(Nc3ccc(OC(F)(F)F)cc3)ncn2)c1 | -25.2% and 10.7% | inactive | inactive |  |  | 1.86 µM (active) |  |  | 16.6 µM (active) |  | 20.9 µM (active) | 
C=CCn1c(=O)c2cnc(Nc3ccc(N4CCN(C)CC4)cc3)nc2n1-c1cccc(C(C)(C)O)n1 |  | inactive | inactive |  |  | 0.296 µM (active) | 0.833 µM (active) | 0.742 µM (active) | 0.742 µM (active) | 0.742 µM (active) | 1.32 µM (active) | 21.7 µM (active) and 2.69 µM (active)
CC(C)S(=O)(=O)c1ccc2nccc(Nc3ccc4scnc4c3)c2c1 | -14.3% | inactive | inactive | 95.8 | inactive | 10.5 µM (active) |  | inactive |  | inactive |  | 
CCCCOC(=O)NS(=O)(=O)c1sc(CC(C)C)cc1-c1ccc(Cn2ccnc2)cc1 | 6.25% | inactive | inactive | 80.2 | inactive |  | inactive |  |  | inactive |  | 
COc1cc2c(Nc3ccc(NC(=O)c4ccccc4)cc3)ncnc2cc1OCCCN1CCOCC1 | 32.6% | inactive | inactive |  |  | 1.32 µM (active) | inactive | 20.9 µM (active) | 1.66 µM (active) | 23.5 µM (active) | 26.3 µM (active) | 
C=CC(=O)Nc1cccc(Oc2nc(Nc3ccc(N4CCN(C)CC4)cc3)ncc2Cl)c1 |  | inactive | inactive |  |  | 2.35 µM (active) | 4.17 µM (active) | 5.9 µM (active) | 1.86 µM (active) | 5.25 µM (active) | 14.8 µM (active) | 9.68 µM (active) and 13.5 µM (active)
CCCS(=O)(=O)Nc1ccc(F)c(C(=O)c2c[nH]c3ncc(-c4ccc(Cl)cc4)cc23)c1F | 15.9% and 18.8% | inactive | inactive | 117 | inactive | 14.8 µM (active) |  |  |  | inactive |  | 
COc1ccc(-c2cnc3c(-c4cccc5ncccc45)cnn3c2)cc1 | 16.1% | inactive | inactive | 119 |  | inactive | inactive | inactive | 7.42 µM (active) | inactive |  | 
COc1cc2c(cc1OC)CN(CCc1ccc(NC(=O)c3cc(OC)c(OC)cc3NC(=O)c3cnc4ccccc4c3)cc1)CC2 | 1.67% | inactive | inactive | 119 |  | inactive | inactive | inactive | inactive | inactive |  | 
